Laboratory results published in PubChem BioAssay AID1619 (SRMLSC, 2009).
Among all 220,000 compounds or so, about 830 (0.38%) were called active.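 Rule for the calls: active = compound inhibiting the enzyme by more than half at any dose during confirmatory dose-response retesting; inconclusive = strong single-dose inhibitors picked by rank but not retested; inactive = the rest.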 A selection follows. Potency and affinity values are given separately.

biological target: Leucine aminopeptidase (Plasmodium falciparum (isolate 3D7)) (UniProt Q8IL11); test: P. falciparum M17LAP inhibitors, primary screen, biochemical, fluorogenic H-Leu-NHMec substrate, 1536-well (AID 1619); details: recombinant M17LAP, H-Leu-NHMec fluorogenic kinetic assay; at 30 µM; active compounds read high;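 note: plate controls were full reaction with DMSO carrier for no effect and no enzyme background for full effect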
Sequence (Q8IL11 whole entry, looked up): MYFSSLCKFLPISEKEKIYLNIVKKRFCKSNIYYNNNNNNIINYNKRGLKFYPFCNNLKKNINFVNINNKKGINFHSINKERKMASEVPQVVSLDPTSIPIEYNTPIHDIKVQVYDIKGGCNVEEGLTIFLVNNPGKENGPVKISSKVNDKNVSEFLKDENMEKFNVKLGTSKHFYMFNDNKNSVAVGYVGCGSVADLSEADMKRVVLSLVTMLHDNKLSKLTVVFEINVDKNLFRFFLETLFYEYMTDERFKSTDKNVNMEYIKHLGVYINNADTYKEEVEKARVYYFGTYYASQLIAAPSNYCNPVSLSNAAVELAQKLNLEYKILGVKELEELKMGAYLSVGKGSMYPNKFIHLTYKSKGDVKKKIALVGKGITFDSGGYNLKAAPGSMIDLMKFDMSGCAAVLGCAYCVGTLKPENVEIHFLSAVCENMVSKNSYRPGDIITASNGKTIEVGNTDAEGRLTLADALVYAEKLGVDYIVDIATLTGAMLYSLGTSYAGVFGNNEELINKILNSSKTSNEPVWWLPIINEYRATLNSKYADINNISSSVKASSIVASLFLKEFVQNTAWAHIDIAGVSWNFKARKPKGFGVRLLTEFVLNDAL

inhibition, inactive:
Cc1ccc(C(=O)c2cn[nH]c2-c2ccccc2O)cc1 44.9%
CCOC(=O)C1(C(=O)OCC)C(c2ccccc2)CC(O)N1C(C)=O (stereo not given) 1.54%
NC(=O)c1ccc(NC(=O)c2ccccc2S(=O)(=O)c2ccccc2[N+](=O)[O-])cc1 9.64%
COC(=O)N/N=C(\CCC(=O)O)c1cccs1 6.69%
O=C(O)CC/C(=N\NC(=O)c1ccccc1)c1cccs1 18.4%
Brc1ccc(/C=N/Nc2ncnc3c2cnn3Cc2ccccc2)cc1 -4.47%
CC(C)c1ccc(C(=O)CSc2n[nH]c(-c3ccncc3)n2)cc1 6.54%
Nc1nc(SCC(=O)Nc2ccc([N+](=O)[O-])cc2Br)n[nH]1 10.2%
Cc1nnc(SCC(=O)c2ccc(C(C)C)cc2)s1 -0.89%
COc1ccccc1NC(=O)CSc1ncn(-c2ccccc2)n1 5.61%
O=C(CSc1ccccc1)Nc1ccccc1C(=O)O 18.8%
COc1ccccc1NC(=O)CSc1nc(N)cc(N)n1 10.8%
CC(C)c1nc(SCC(=O)Nc2ccc([N+](=O)[O-])cc2Br)n[nH]1 6%
NC(=O)SCC(=O)Nc1ccccc1C(=O)O 9.51%
Cc1cc(C)cc(N2C(=O)CC(N(C(=O)c3ccco3)c3cc(C)cc(C)c3)C2=O)c1 (stereo not given) 3.47%
CC(C)c1ccc(Nc2ncccc2C(=O)O)cc1 13.8%
CC1CN(Cc2ccc(C#N)cc2Cl)CC(C)O1 (stereo not given) -2.17%
C/C(CCN1CCc2nc(-c3ccccc3)c(-c3ccccc3)cc2C1)=N\O[C@H](C)c1cn([C@H](CO)Cc2ccccc2)nn1 12.6%
Cc1oc(C)c(C(N)=O)c1C(N)=O -4.4%
COc1ccccc1NC(=O)CSc1nccc(=O)[nH]1 28.1%
O=C(CSc1ncccn1)Nc1ccc(S(=O)(=O)N2CCCCC2)cc1 -1.15%
Cc1cc(C)nc(SCC(=O)Nc2ccc(S(=O)(=O)N3CCCCC3)cc2)n1 -1.67%
COc1ccc(NC(=O)CSc2nc(O)cc(=O)[nH]2)c(OC)c1 14.7%
COc1ccccc1N1CCN(C(=O)CSc2nc(C)cc(=O)[nH]2)CC1 12.1%
O=C(CSc1ncccn1)Nc1ncc(C(F)(F)F)cc1Cl -4.61%
COc1ccccc1N1CCN(C(=O)CSc2nc(N)cc(=O)[nH]2)CC1 -20.8%
Nc1nc(SCC(=O)Nc2ncc(C(F)(F)F)cc2Cl)n[nH]1 1.49%
CC1=C(C(=O)OCc2ccccc2)C(c2ccoc2)C(C#N)=C(N)O1 (stereo not given) 5.93%
CC(NC(=O)C(=O)N/N=C\c1ccc([N+](=O)[O-])cc1)c1ccccc1 (stereo not given) 9.58%
CCOC(=O)/C(=C\c1cccnc1)C(=O)c1cc(C(C)=O)c(Nc2ccccc2)s1 -7.24%
Cc1ccc(NC(=O)COC(=O)Cc2csc(-c3ccc(Cl)cc3)n2)cc1C 5.09%
CCOC(=O)N1CCC(N(C(=O)Nc2cccc(OC)c2)C(C)CC)CC1 (stereo not given) 7.02%
CCN(CC)CCN1C(=O)C(=O)/C(=C(/O)c2ccncc2)C1c1ccccc1 (stereo not given) 45.4%
CCC1CCCCN1S(=O)(=O)c1ccc(NC(=O)CSc2ncccc2C(=O)O)cc1 (stereo not given) -3.83%
Nc1cc(=O)[nH]c(SCC(=O)Nc2nnc(-c3ccccc3)s2)n1 34.9%
O=C(CSc1nc(-c2ccccc2)c(-c2ccccc2)o1)Nc1nnc(-c2ccccc2)s1 5.34%
CC1CCN(S(=O)(=O)c2ccc(NC(=O)Cc3ccccc3)cc2)CC1 2.2%
CC(=O)N1c2ccccc2C(=O)C1N1CCCCC1 (stereo not given) 7.9%
CCn1c(SCC(=O)c2[nH]c(C)c(C(C)=O)c2C)nnc1-c1cccs1 12.2%
CC(C)CCNC(=O)C1CC(c2cccc([N+](=O)[O-])c2)=NO1 (stereo not given) 3.11%
O=C(CC12CC3CC(C1)CC(CC(=O)N1CCCC1)(C3)C2)N1CCCC1 1.98%
NC(=O)CC[C@H](NC(=O)c1ccc(F)cc1)C(=O)OCC(=O)Nc1ccc(N2CCOCC2)cc1 -1.82%
C=C(C)c1cccc(C(C)(C)NC(=O)NCc2ccncc2)c1 5.4%
Fc1ccccc1-c1[nH]ncc1-c1nnnn1-c1ccccc1 6.84%
COc1ccc(N2CCN(c3oc(-c4ccccc4OC)nc3C#N)CC2)cc1 0.71%
CCOC(=O)N1CCN(c2cc(C)c(C(C)=O)cc2F)CC1 14.4%
O=C(CN1C(=O)C2C3c4ccccc4C(c4ccccc43)C2C1=O)N1CCOCC1 (stereo not given) 4.26%
O=C(CN1C(=O)C2C3CC(C(Br)C3Br)C2C1=O)N1CCN(Cc2ccccc2)CC1 (stereo not given) -4.45%
CCCCOCCCNC(=O)CC(C)c1ccccc1 (stereo not given) 1.77%
CCOC(=O)N1CCN(C(=O)c2ccc3c(=O)n(Cc4ccc(Cl)cc4)c(=S)[nH]c3c2)CC1 -6.9%
CCCCn1c(=S)[nH]c2c(oc3ccc(Cl)cc32)c1=O 21.5%
O=C(COC(=O)/C=C/c1ccc(Cl)cc1Cl)NCCC1=CCCCC1 3.27%
Cc1ccccc1Nc1nnc(SCc2cc(=O)n3ccsc3n2)s1 28.1%
O=c1cc(CSc2nnc(Nc3ccccc3)s2)nc2sccn12 24.3%
C/C(=C\C(=O)O)C12CC3CC(CC(C3)C1)C2 11.6%
COc1ccc(NC(=O)/C=C/c2c(Cl)nc3ccccn23)cc1 -6.42%
CCc1ccccc1NC(=O)N[C@H](C(=O)O)C(C)CC (stereo not given in full) 23.6%
CC(C)C[C@H](NC(=O)Nc1ccc(Oc2ccccc2)cc1)C(=O)O 38.9%
COC(=O)[C@H](C)NC(=O)Nc1ccc(Oc2ccccc2)cc1 -1.77%
CCC(C)[C@H](NC(=O)Nc1ccc(S(N)(=O)=O)cc1)C(=O)O (stereo not given in full) 4.8%
